# Activity calls are given as the source filed them. A call without a number means that no potency is given here. The call rests on the fitted dose curve; in most records, active means well fitted activation curve with a large enough effect; inconclusive means small, poorly fitted or top-dose-only effect; inactive means no such curve, though single readings can be large or run the other way.
# Experiment: Confirmatory qHTS for Identification of Small Molecule Activators of Huntingtin-Antisense Promoter Activity
# Details: HEK293 HTT-AS promoter firefly luciferase reporter, 24 h; series mostly up to 57.5 µM
# How it was run: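 2,500 luciferase reporter HEK293 cells/well; 24 h culture; cpds up to 57.5 uM final, PTC124 50 uM ctrl; 24 h, 37C; Dual-Glo FLuc reagent, 10 min RT; lum. Norm.: vehicle 0%, zero RLU -100%.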
# Potency means the concentration at half of the fitted maximal effect.
row,Compound,Potency
1,Cc1ccc(Cl)cc1N(C)C(=O)C1CCCN(c2ncnc3onc(-c4ccc(F)cc4)c23)C1 (centres undefined),inactive
2,COc1cccc(Cn2c(SCc3ccc(C(=O)N4CCC(C)CC4)cc3)nc3ccncc32)c1,inactive
3,COc1ccc(-n2ccnc2SCC(=O)Nc2cccc(OC)c2)cc1,inactive
4,COc1ccc(C)cc1NS(=O)(=O)c1ccc(-c2cnc(C3CC3)o2)cc1,inactive
5,CCc1ccc(NC(=O)Nc2cn(C)c(=O)c3ccccc23)cc1,inactive
6,CCCCOc1ccc(CNC(=O)c2cc3n(n2)CCCN(Cc2ccc(C)cc2)C3=O)cc1,inactive
7,CSc1cccc(NC(=O)C2CCN(C(=O)c3cnn(-c4ccccc4)c3-n3cccc3)CC2)c1,inactive
8,COc1ccc(N2CCN(C(CNC(=O)C(=O)NCc3ccc(C)cc3)c3cccnc3)CC2)cc1 (centres undefined),inactive
9,COc1cc(NC(=O)Cn2nc(C(F)(F)F)c3c2CCC3)cc(OC)c1OC,inactive
10,Cc1ccc(Cl)cc1-n1ncc2c(NC3CCCCC3)ncnc21,inactive
11,CCS(=O)(=O)c1ccc(C(=O)N2CCN(c3nc4c(OC)ccc(C)c4s3)CC2)cc1,inactive
12,CCCCN(C)C(=O)C1CCCN(c2ncnc3onc(C)c23)C1 (centres undefined),inactive
13,Cc1ccc(-c2cn3nc(N4CCCC(C(=O)Nc5ccc(F)cc5)C4)sc3n2)cc1 (centres undefined),inactive
14,Cc1ccc(C(=O)N2CCc3cc(CNC(=O)CSc4ccccc4)ccc32)cc1,inactive
15,Cc1ccc(NC(=O)C2CCCN2S(=O)(=O)c2ccc3c(c2)CCCC(=O)N3)cc1C (centres undefined),inactive
16,O=C(NCc1ccccc1)c1cc2ccc3cccnc3c2[nH]1,2130 nM (active)
17,COc1cc(NC(=O)c2cnc3c(-c4ccc(F)cc4)c(C)nn3c2C)cc(OC)c1,inactive
18,COc1cc2c(cc1OC)C(COc1ccc(C(C)C)cc1)N(C(=O)COc1ccccc1)CC2 (centres undefined),inactive
19,CCCN(C(=O)CCc1nc(-c2ccc(C)cc2)no1)c1ccc(OCC)cc1,inactive
20,O=C(Cc1ccccc1)Nc1cccc(-c2cn3cccnc3n2)c1,10700 nM (active)

row,Compound,Potency
1,COc1ccc(NC(=O)Cn2c(=O)oc3cc(S(=O)(=O)N4CCCCCC4)ccc32)cc1OC,inactive
2,O=C(Nc1cccc(C(=O)N2CCN(c3ccc(Cl)cc3)CC2)c1)c1nsc2ccccc12,151 nM (active)
3,Cc1ccc(Cl)cc1-n1ncc2c(NCCCc3ccccc3)ncnc21,inactive
4,Cc1cccc(C(=O)Nc2nc(-c3nnn(-c4cc(F)ccc4F)c3C)ns2)c1,inactive
5,COc1ccc(-c2noc(N3CCN(c4cccc(Cl)c4)CC3)n2)cc1OC,inactive
6,CCn1c(=O)sc2cc(NS(=O)(=O)c3ccc(F)c(C)c3)ccc21,inactive
7,Cc1nc2nncn2c(NCc2ccc(Cl)cc2)c1C,inactive
8,CN(C)c1ccc(C(=C2C=CC(=[N+](C)C)C=C2)c2ccc(N(C)C)cc2)cc1,inactive
9,CCOc1ccccc1NS(=O)(=O)c1ccc2c(c1)CC(C)N2C(=O)C1CC1 (centres undefined),inactive
10,COc1ccc(-n2c(=O)[nH]c3cc(C(=O)NCCc4ccc(Cl)cc4)ccc3c2=O)cc1OC,inactive
11,CCN(C(=O)c1cc2c(s1)-c1ccccc1OC2)c1cccc(C(F)(F)F)c1,inactive
12,CCOC(=O)C1=C(CN2CCN(c3ccc(OC)cc3)CC2)NC(=O)NC1c1ccc(OC)cc1 (centres undefined),inactive
13,COc1cc(CN(C(=O)COc2ccc(Br)cc2)c2ccccn2)cc(OC)c1OC,inactive
14,CCC1CCCCN1C(=O)CSc1nc(-c2ccc(OC)c(OC)c2)cc(C(F)(F)F)n1 (centres undefined),inactive
15,Cc1ccc(CN2CCCn3nc(C(=O)NCc4ccc(OC(C)C)cc4)cc3C2=O)cc1,inactive
16,Cc1ccc(N2CCN(C(=O)c3nn(C)c4c3CS(=O)(=O)c3ccccc3-4)CC2)c(C)c1,inactive
17,COc1ccc(-c2cc(C)no2)cc1S(=O)(=O)N1CCN(c2ccccc2F)CC1,inactive
18,CCOc1cc(C(=O)Nc2ccc3oc(-c4ccc(CC)cc4)nc3c2)cc(OCC)c1OCC,inactive
19,Cc1ccc(Cn2c(SCc3ccc(C(=O)N4CCCCC4)cc3)nc3ccncc32)cc1,inactive
